Screens deposited in PubChem by ICCB-Longwood Screening Facility, Harvard Medical School.
Anaer choline gr: growth inhibitors of anaerobic choline-fed gram-negatives, minimal medium, absorbance; AID 1963822, 2024; calls only; 55,000 tested, 0.2% active; Gram-negative bacterium anaerobic choline minimal medium; hits give low values; call rule not given here
Large screens that a line does not name were inactive. Shown is part of a subset that was picked to be rich in hits.

Cc1cccc(CN2CC=C(c3noc(CCC(=O)Nc4ccc(F)cc4)n3)CC2)c1	none
COc1cccc(CN2CCN(Cc3ccc(F)cc3)CC2)c1	none
Clc1ccc(C(OCCN2CCCCC2)c2ccccc2)cc1 (configuration not stated)	none
O=C(Oc1ccc([N+](=O)[O-])cc1)N1CCC(C(O)(c2ccc3c(c2)OCO3)c2ccc3c(c2)OCO3)CC1	none
O=[N+]([O-])/C=C/c1ccc2c(c1)OCO2	none
O=C(Nc1ccc2c(c1)OCO2)c1cccn(Cc2c(F)cccc2Cl)c1=O	none
O=C1/C(=C/c2ccccc2)C[C@@]2(O)[C@H]3Cc4ccc(O)c5c4[C@@]2(CCN3CC2CC2)[C@H]1O5	none
O=[N+]([O-])C=Cc1ccc2c(c1)OCO2	Anaer choline gr active
CN1C2CCC1CC(OC(c1ccccc1)c1ccccc1N)C2 (configuration not stated)	none
CN1C2CCC1CC(OC(c1ccccc1)c1ccc(Cl)cc1)C2 (configuration not stated)	Anaer choline gr active
